# Measurements: PubChem BioAssay (NCATS)
# Results filed as inconclusive are left out. A number with no mark means an inactive call. Active and inactive are the calls of the source. The call rests on the fitted dose curve; in most records, active means well fitted inhibition curve with a large enough effect in the signal ratio, with a control signal flat (not every such curve was filed as active); inconclusive means small, poorly fitted or top-dose-only effect, or effect the other way, or a change in a side signal; inactive means no such curve, though single readings can be large or run the other way; the % refers to the signal ratio.
# Molecular target: Peroxisome proliferator-activated receptor delta (Homo sapiens) (UniProt Q03181)
# Sequence (Q03181 whole entry, looked up): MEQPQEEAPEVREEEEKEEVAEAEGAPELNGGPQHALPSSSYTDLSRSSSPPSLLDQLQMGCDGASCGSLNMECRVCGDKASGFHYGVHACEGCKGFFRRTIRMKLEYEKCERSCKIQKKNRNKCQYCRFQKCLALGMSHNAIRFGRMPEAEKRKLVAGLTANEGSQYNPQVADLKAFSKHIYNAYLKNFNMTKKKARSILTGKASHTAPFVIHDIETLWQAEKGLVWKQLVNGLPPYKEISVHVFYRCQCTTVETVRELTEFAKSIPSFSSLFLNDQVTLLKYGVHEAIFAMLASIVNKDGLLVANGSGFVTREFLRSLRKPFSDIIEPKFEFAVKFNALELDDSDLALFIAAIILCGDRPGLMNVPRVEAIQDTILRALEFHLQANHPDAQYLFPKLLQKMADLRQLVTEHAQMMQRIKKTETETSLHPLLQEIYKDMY
# Test: qHTS assay for small molecule antagonists of peroxisome proliferator-activated receptor delta signaling (AID 588535)
# Conditions: HEK293T PPARd-UAS-bla, beta-lactamase FRET ratio, 18 h; series mostly up to 76.7 µM; activity change, negative = inhibition: at the top concentration
# Excerpt: NIH Chemical Genomics Center [NCGC] U.S. Environmental Protection Agency [EPA] National Institutes of Environmental Health Sciences [NIEHS] National Toxicology Program [NTP] NCGC Assay Overview The Peroxisome proliferator-activated receptors (PPARs) are lipid-activated transcription factors of the nuclear receptor superfamily with three distinct subtypes namely PPAR alpha, PPAR delta (also called PPAR beta) and PPAR gamma. All these subtypes heterodimerizes with Retinoid X receptor (RXR) and have different physiological functions. […] This role of PPAR delta implicates the potential use of its ligands in the treatment of metabolic disorders.
# NCGC Assay Protocol Summary Using a beta-lactamase reporter-gene under control Peroxisome Proliferator-Activated Receptor delta (PPAR-delta) response element, a cell-based assay [GeneBLAzer (PPAR-delta-UAS-bla assay developed by Invitrogen] was used to measure PPAR-delta ligands signaling. GeneBLAzer PPAR-delta-UAS-bla HEK293T cells were used with assay medium containing 2% charcoal/dextran FBS. The assay was performed in clear bottom black Greiner 1536-well plates. Library compounds were measured for their ability to inhibit the reporter gene activity. Compounds were screened in a titration series in 1536-well format. The fluorescence intensity (405 nm excitation, 460/530 nm emission) was measured using an EnVision plate reader. […] Concentration-response titration points for each compound were fitted to the Hill equation yielding concentrations of half-maximal inhibition (IC50) and maximal response (efficacy) values. qHTS protocol for PPAR-delta beta-lactamase assay in antagonist mode [Step] [Parameter] [Value] [Description] 1. Reagent; 5 uL; 4000 cells/well 2. Incubation; 37 C for 5 hrs 3. Compounds; 23 nL; 0.59 nM to 92 uM 4. […] Incubation; 37 C for 18 hrs 7. Detection reagent; 1 uL of CCF4-dye 8. Incubation; RT for 2 hrs 9. Detection; Fluorescence; Envision plate reader
Compound,"activity change, negative = inhibition [%]",Potency
c1ccc2sc(SSc3nc4ccccc4s3)nc2c1,3.42,–
CN(C)c1ccc(N=NS(=O)(=O)O)cc1,-0.337,–
O=C(O)c1cc(O)c(O)c(O)c1,0.933,–
O=C(O)/C=C\C(=O)O,-4.69,–
Nc1ccc(O)c(C(=O)O)c1,15.2,–
Nc1cc(-c2ccncc2)c[nH]c1=O,16.8,–
O=c1cc(-c2ccccc2)oc2ccccc12,9.27,–
COc1cc(CNC(=O)CCCC/C=C/C(C)C)ccc1O,–,inactive
c1cnc2c(c1)ccc1cccnc12,–,17.8 µM (active)
Nc1ccc([N+](=O)[O-])cc1O,–,inactive
CCCCCCCCCCCCCCCC(=O)OC(C)C,0.199,–
O=C(OCc1ccccc1)c1ccccc1,-7.11,–
O=C(O)[C@H](O)[C@@H](O)[C@H](O)[C@H](O)CO,3.4,–
Nc1ccc(O)c([N+](=O)[O-])c1,–,inactive
CC(C)OC(=O)c1cc(C(=O)OC(C)C)cc([N+](=O)[O-])c1,6.14,–
O=C(Nc1ccccc1)c1cc([N+](=O)[O-])ccc1Cl,3.24,–
CC(C)NCC(O)COc1cccc2ccccc12 (stereo unspecified),–,inactive
S=c1[nH]c2ccccc2s1,1.7,–
C#C[C@]1(O)CC[C@H]2[C@@H]3CCc4cc(O)ccc4[C@H]3CC[C@@]21C,–,inactive
CCCOC(=O)c1ccc(O)cc1,–,inactive
Nc1nc2ccc([N+](=O)[O-])cc2s1,18.4,–
